# In PubChem BioAssay (NCATS):
# Several values for one entry are separate records, joined by “and”; a condition that tells them apart may be missing. Equal entries are not always repeated. Results filed as inconclusive are left out. Activity calls are given as the source filed them. Calls follow the shape of the dose curve; as a rule, active = well fitted inhibition curve with a large enough effect; inconclusive = small, poorly fitted or top-dose-only effect; inactive = no such curve, though single readings can be large or run the other way.
# Test: Primary qHTS for inhibitors of nuclear receptor binding SET domain protein 2 (NSD2) in an RCH-ACV wild type WT cells (2C) (AID 1645877); also: nearly all actives have a fitted effect of over 70% in size
# Conditions: RCH-ACV (leukaemia line) NSD2 WT (2C) viability, CellTiter-Glo, 72 h; series mostly up to 44.9 µM
# Description: Assay Provider: Jonathan D. Licht, MD
# University of Florida College of Medicine, Gainesville, FL
# Mutations in epigenetic regulators are common in relapsed pediatric acute lymphoblastic leukemia (ALL). Here, we uncovered the mechanism underlying the relapse of ALL driven by an activating mutation of the NSD2 histone methyltransferase (p.E1099K). […] Correction of this mutation restored glucocorticoid sensitivity. The transcriptional response to glucocorticoids was blocked in NSD2 mutant cells due to depressed glucocorticoid receptor (GR) levels and the failure of glucocorticoids to autoactivate GR expression. […] Pre-treatment of NSD2 p.E1099K cell lines and PDX samples with PRC2 inhibitors reversed glucocorticoid resistance in vitro and in vivo.
# High-throughput drug screening of isogenic RCH-ACV cell lines was performed at the National Center for Advancing Translational Science (NCATS), National Institutes of Health as previously described (1). Briefly, isogenic RCH-ACV NSD2 p.E1099K mutant (9B) and WT cells (2C) were plated at 500 cells/well in a 1536-well plate with a 72-hour incubation with compounds prior to addition of CellTiter-Glo to assess cell viability. NCATS libraries screened include: NPC, MIPE 5.0, Kinase and NPACT. To determine compound activity in the qHTS assay, the concentration-response data for each sample was plotted and modeled by a four-parameter logistic fit yielding IC50 and efficacy (maximal response) values. The area under the curve (AUC) of the dose-response curve ensures both efficacy (magnitude of cell killing) and potency (concentration that elicits cell killing) are accounted for in the analysis of activity.
# 1. Tobie D Lee, Olivia W Lee, Kyle R Brimacombe, Lu Chen, Rajarshi Guha, Sabrina Lusvarghi, Bethilehem G Tebase, Carleen Klumpp-Thomas, Robert W Robey, Suresh V Ambudkar, Min Shen, Michael M Gottesman, Matthew D Hall. A High-Throughput Screen of a Library of Therapeutics Identifies Cytotoxic Substrates of P-glycoprotein. Mol Pharmacol. 2019, Nov;96(5):629-640.
# Potency is read from the fitted curve at half-maximal effect.
row,Compound,Potency
1,C[n+]1cc(NC(=O)c2cccc(C(=O)Nc3cc4ccccc4[n+](C)c3)n2)cc2ccccc21,inactive
2,O=C(O)c1ccc(O)c2ncc(N3CCCN(CCc4cccc5ccccc45)CC3)cc12,4.09 µM (active)
3,COc1c(N2CC3CCCNC3C2)c(F)cc2c(=O)c(C(=O)O)cn(C3CC3)c12 (stereo not given),inactive
4,COc1cc(OC)cc(N(CCNC(C)C)c2ccc3ncc(-c4cnn(C)c4)nc3c2)c1,10.5 µM (active)
5,COc1ccc(CNC(=O)Nc2ncc([N+](=O)[O-])s2)cc1,18.6 µM (active)
6,CSc1cc2c(s1)c1cnn(Cc3ccccc3F)c(=O)c1n2C,inactive
7,CN1CCN(Cc2ccc(Nc3ncc(Cl)c(Nc4ccccc4S(=O)(=O)N(C)C)n3)cc2)CC1,0.0152 µM (active)
8,O=C1NC(=O)C(c2c[nH]c3ccccc23)=C1c1c[nH]c2ccccc12,20.9 µM (active)
9,COc1ccccc1NC(=O)Nc1ccc2ccccc2c1,2.9 µM (active)
10,O=C(O)c1c[nH]c2c(ccc3ccccc32)c1=O,inactive
11,COCCOCCOc1ccc(C2=N[C@@](C)(C(=O)O)CS2)c(O)c1,10.3 µM (active)
12,Cc1cn(C2OC(CO)C(O)C2F)c(=O)[nH]c1=O (stereo not given),inactive
13,Cc1[nH]c(/C=C2\C(=O)Nc3ccc(F)cc32)c(C)c1C(=O)NC[C@H](O)CN1CCOCC1,6.49 µM (active) and 10.5 µM (active)
14,C[C@H](NC(=O)C(C)(C)Oc1ccc(C(F)(F)F)cn1)[C@@H](Cc1ccc(Cl)cc1)c1cccc(C#N)c1,20.5 µM (active)
15,Cc1[nH]c(/C=C2\C(=O)Nc3ccccc32)c(C)c1CCC(=O)O,inactive
16,C=C(C)C(=O)O[C@H]1[C@H]2C(=C)C(=O)O[C@@H]2C[C@@H](C)[C@@H]2O[C@@H]2C(=O)[C@](C)(O)[C@@H]1OC(C)=O,1.42 µM (active)
17,[2H]C([2H])([2H])C(OC(=O)[C@H](C)N[P@](=O)(OC[C@H]1O[C@@H](n2ccc(=O)[nH]c2=O)[C@](C)(F)[C@@H]1O)Oc1ccccc1)C([2H])([2H])[2H],inactive
18,COC[C@H](C)Oc1cc(O[C@@H](C)Cc2ccccc2)cc(C(=O)Nc2ccc(C(=O)O)cn2)c1,inactive
19,c1ccc(Cn2c(-c3ccc(OCC(C4CCNCC4)n4c(-c5ccccc5)nc5ccccc54)cc3)nc3ccccc32)cc1 (stereo not given),5.9 µM (active)
20,CC(C)=CCC/C(C)=C/CC/C(C)=C/CSc1ccccc1C(=O)O,inactive

row,Compound,Potency
1,Cc1ccc(NS(=O)(=O)c2cc3c(cc2F)NC(=O)CC3)cc1Cl,inactive
2,CN1CCCN(C(=O)c2cccc(-c3ccc(/C=C4\C(=O)Nc5ccc(Cl)cc54)o3)c2)CC1,0.231 µM (active)
3,CCn1c(=O)c2cc(C(N)=O)c(N)nc2n(C2CC2)c1=O,inactive
4,OC[C@H]1O[C@@H](O[C@@H]2OC=C[C@H]3[C@H](O)[C@@H]4O[C@]4(CO)[C@@H]23)[C@H](O)[C@@H](O)[C@@H]1O,inactive
5,O=S(=O)(NCCNC/C=C/c1ccc(Br)cc1)c1cccc2cnccc12,14.8 µM (active)
6,CNc1nc(-c2ccc3c(N)n[nH]c3c2)cc(N2CC(C(=O)NC3CCCCC3)CCC2C)n1 (stereo not given),1.15 µM (active)
7,Oc1cccc(Nc2ccnc3cc(-c4cccc(CN5CCOCC5)c4)sc23)c1,1.46 µM (active)
8,CC(=O)N1CCN([C@H]2CCN(C(=O)N(C)[C@H](C)c3cc(C(F)(F)F)cc(C(F)(F)F)c3)[C@@H](c3ccc(F)cc3C)C2)CC1,14.5 µM (active)
9,COc1cc(/C=C(\C#N)C(N)=O)cc(CSc2nc3ccccc3s2)c1O,inactive
10,O=C(/C=C/n1cnc(-c2cc(C(F)(F)F)cc(C(F)(F)F)c2)n1)NNc1cnccn1,2.05 µM (active)
11,COc1cc2nc(N3CCN(C)CC3)nc(NC3CCN(Cc4ccccc4)CC3)c2cc1OC,5.78 µM (active)
12,O=C1NC(=O)/C(=C/c2ccc3nccc(-c4ccncc4)c3c2)S1,920 nM (active) and 525 nM (active)
13,CCOC(=O)c1c2c3c(cccc3[nH]c1=O)C(=O)c1ccccc1-2,inactive
14,Cc1ccc(OCCSc2ncccn2)c(Br)c1,inactive
15,O=c1cc(-c2ccc(O)cc2)oc2cc(OC3OC(CO)C(O)C(O)C3O)c(C3OC(CO)C(O)C(O)C3O)c(O)c12 (stereo not given),inactive
16,O=[N+]([O-])c1ccc(-[n+]2nc(-c3ccccc3)nn2-c2ccc(I)cc2)cc1,inactive
17,O=C(NCc1ccc(Oc2ccccc2)cc1)c1nc(-c2cc(Br)c(O)c(Br)c2)no1,20.5 µM (active)
18,CSC(Cc1ccc(Cl)cc1)C(=O)Nc1ccc(Cl)cc1C(=O)O (stereo not given),inactive
19,CC/C(=C(/CC)c1ccc(O)c(CN(CC)CC)c1)c1ccc(O)c(CN(CC)CC)c1,16.4 µM (active)
20,CN(C)CC(=O)N1CCC[C@@H](n2nc(-c3ccc(Oc4ccccc4)cc3)c3c(N)ncnc32)C1,1.64 µM (active)
